# Values joined by “and” are separate entries in the source; they are usually repeats but may differ in a detail not shown here. Equal entries are not always repeated. Active and inactive are the calls of the source. Rule for the calls: active = hit-call score of the fitted dose curve at least 0.9, where 1 is the maximum; inactive = score below 0.9.
# Test: CCTE_Shafer_MEA_dev_network_spike_peak: CCTE's Neural Network Formation Assay for Mean Number of Electrodes in Network Spike, Shafer Lab (AID 2284049)
# Experimental: CCTE_Shafer_MEA_dev assay is conducted using Axion Biosystems 48 well microelectrode array (MEA) plates and Maestro recording system. Each well of the MEA plate contains a grid of 16 microelectrodes embedded in the culture surface. Electrically active cells, such as neurons, can be cultured over the electrodes, and electrical activity in these cells can be recorded extracellularly. The spontaneous firing of neurons is captured from each electrode on a microsecond timescale providing both temporally and spatially precise data. […] The CCTE_Shafer_MEA_dev assay uses primary cultures of rat cortical neurons. Recordings are made on days post-plating 5, 7, 9 and 12. As these cultures mature over time, neural networks develop functional activity and form cohesive networks in which electrical activity can be highly coordinated. CCTE_Shafer_MEA_dev_network_spike_peak is 1 of 19 assay components of the CCTE_Shafer_MEA_dev assay. It measures the average number of electrodes participating at the peak of a network spike (the peak of a temporally-clustered group of action potential firing across multiple electrodes) during a recording in a microelectrode array (MEA) using Axion Biosystems Maestro 768 channel amplifier with the AxIS adaptive spike detector. To collapse across multiple recordings made on days post-plating 5, 7, 9 and 12, the trapezoidal area-under-the-curve of the component is calculated.Data from the assay component CCTE_Shafer_MEA_dev_network_spike_peak was analyzed into 1 assay endpoint. This assay endpoint, CCTE_Shafer_MEA_dev_network_spike_peak, was analyzed in the negative analysis fitting direction relative to DMSO as the negative control and baseline of activity. Using a type of functional reporter, gain or loss-of-signal activity can be used to understand electrical activity.
# On the day prior to culture, each well was coated thoroughly with 150 uL of 0.05% polyethyleneimine (PEI, Sigma Cat P3143) in 50 mM HEPES (Sigma Cat H7523) at a pH of 8. The plate was incubated at 37C for one hour. PEI was rinsed out with 500 uL of sterile water three times. Plates were stored at 4C until the day of culture. This culture was plated at a seeding density of 1.5 x 10^5 cells/well on a 48-well MEA plate, prepared as described above. Cells were administered via a 25 uL media/laminin ([…]; Sigma Cat L2020-1MG) drop directly onto the microelectrode array, as adding the cells with the laminin results in better attachment than pre-coating with laminin. After 2 hours, an additional 475 uL of cortical media was added and the cells returned to the incubator. Exposure starts at day 0 of plating and is continued over twelve days of network development until the experiment is terminated. Cells are fed with fresh medium on DIV 5 and 9, following the recordings on those days. The entire volume of media in the well is exchanged and any vehicle or compound treatment is renewed. Complete details are found in OP-NHEERL/ISTD/SBB/TJS/2015-03-r0 (available on request, email shafer.tim@epa.gov). Measurement of the electrical activity is non-invasive, and recordings can be made from the same plate over multiple different days of the culture. In cortical neurons, this allows for the measurement of extracellular action potentials over the period during which networks form in the MEA plate.
Structure (SMILES),outcome,AC50
c1ccc2cc3ccccc3cc2c1,inactive,–
O=C(Cl)C(F)(F)C(F)(F)C(F)(F)C(=O)Cl,inactive,–
CCCC(CCC)C(=O)O,inactive,–
Nc1ccn([C@@H]2O[C@H](CO)[C@@H](O)[C@@H]2O)c(=O)n1,–,160 nM (active) and 623 nM (active)
C[C@]12C=CC(=O)C=C1CC[C@H]1[C@@H]3C[C@@H](O)[C@](O)(C(=O)CO)[C@@]3(C)C[C@H](O)[C@@]12F,–,0.116 µM (active)
OC(O)(C(F)C(O)(O)C(F)(F)F)C(F)(F)F,inactive,–
CCOc1ccc2[nH]cc(C(=O)NCc3ccccc3)c(=O)c2n1,inactive,–
COc1cc2c(c(OC)c1OC)-c1ccc(OC)c(=O)cc1[C@@H](NC(C)=O)CC2,–,0.0261 µM (active)
Cn1cc[nH]c1=S,inactive,–
FC(F)(F)COC(OCC(F)(F)F)OCC(F)(F)F,inactive,–
NCC(F)(F)C(F)(F)C(F)(F)C(F)(F)F,inactive,–
FC(F)(F)C(F)(F)C(F)(F)C(F)(F)C(F)(F)C(F)(F)I,inactive,–
c1ccc2c(c1)-c1cccc3c1c-2cc1ccccc13,–,6.22 µM (active)
CC[C@H](C)C(=O)O[C@H]1C[C@H](O)C=C2C=C[C@H](C)[C@H](CC[C@@H](O)C[C@@H](O)CC(=O)O)[C@H]21,–,3.06 µM (active)
OC(Cn1cncn1)(Cn1cncn1)c1ccc(F)cc1F,inactive,–
NNC(=O)c1ccncc1,–,2.98 µM (active)
OCCC(F)(F)C(F)(F)C(F)(F)C(F)(F)F,inactive,–
CCN(CC)C(=S)SSC(=S)N(CC)CC,–,110 nM (active) and 50.8 nM (active)
NC(=O)N1c2ccccc2C=Cc2ccccc21,inactive,–
